Compound activity deposited in PubChem by National Center for Advancing Translational Sciences (NCATS).
B2AR arrestin ag – ADRB2 beta-arrestin recruitment | Potency, µM (top dose mostly 46.1 µM), usual class: activators | HTLA Tango cells, beta-arrestin recruitment, luciferase luminescence, 18 h | P07550 | AID 1347077 | 44,000 tested, under 10 active;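 further: potency means the concentration at half of the fitted maximal effect; 0% = DMSO and full agonism = EC100 isoproterenol or metaproterenol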
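Tango cell line, 1% FBS DMEM; cpd titration up to 46 microM; 18 hr, 37 degrees C, 5% CO2. Luciferin/ATP substrate mix added, 15 min RT, luminescence. %Activity, CRC fitting, curve-class categorization.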
GPR32 ag – GPR32 (DRV1) agonism, beta-arrestin recruitment | CHO-K1 GPR32 beta-arrestin PathHunter luminescence, 90 min; zero percent set by DMSO-only wells | activation, % at 76.9 µM | 2.5% of 48,000 active | AID 1346428;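 active means activation of at least 60% and not above a set upper limit, about 1 call in 100 departs from these limits; inconclusive means activation of 40% to 60%, or above that upper limit; inactive means activation under 40%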; further: 0% is about no effect
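Agonism was scored as beta-arrestin recruitment to ProLink-fused GPR32 in stably transfected CHO-K1 cells, giving a chemiluminescent beta-Gal signal; compounds were incubated 90 min at 37 °C.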
GALC G270D act – raises human GALC G270D mutant activity in cells; 145M-Twi-hGALC-G270D cells, HMU-beta-Gal fluorescence, 48 h; Potency, µM (highest dose often 57.5 µM), actives largely listed as activators; 0.1% of 45,000 active; further: potency means the concentration at half of the fitted maximal effect; 0% is about no effect; nearly all actives have a fitted effect of over 65% in size
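qHTS, 1536-well; 145M-Twi-hGALC-G270D cells (WT line also made) in DMEM/F12 + 10% FBS; compound incubation on live cells; HMU-β-gal 0.1 mM final, pH 5.2, NaTC; carbonate stop; fluorescence increase = enhanced residual activity.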
NTMT1 inhibitor – inhibitors of human N-terminal methyltransferase NTMT1; AID 1645870; Potency, µM (doses to about 114 µM), for the others: top-dose activity change, negative = inhibition, usual class: inhibitors; 2.5% of 59,000 active; NTMT1 MTase-Glo SAH luminescence, purified enzyme;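 further: potency means the concentration at half of the fitted maximal effect; plate controls were DMSO vehicle for no effect and no enzyme for full effect; nearly all actives have a fitted effect of over 65% in size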
Target sequence (Q9BV86 whole entry, looked up): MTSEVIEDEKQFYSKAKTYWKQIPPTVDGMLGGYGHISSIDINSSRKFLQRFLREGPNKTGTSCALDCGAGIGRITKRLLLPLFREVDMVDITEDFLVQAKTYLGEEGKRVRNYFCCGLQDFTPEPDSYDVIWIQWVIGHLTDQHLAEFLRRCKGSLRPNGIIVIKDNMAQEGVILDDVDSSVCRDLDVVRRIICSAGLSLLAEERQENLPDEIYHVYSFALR
GALK inhibitor – inhibits human galactokinase; P51570; recombinant GALK, Kinase-Glo ATP luminescence, 1 h; Potency, µM (titrated, usually from 57.5 µM), without a hit: at the top dose activity, negative = inhibition, actives largely listed as inhibitors; 44,000 tested, under 10 active; AID 1347072;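 further: plate controls were full GALK reaction for no effect and reaction lacking GALK for full effect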
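Human GALK (5 nM) was incubated with 35 uM ATP and 100 uM galactose in 20 mM HEPES pH 8.0 with MgCl2, NaCl, DTT and BSA for 1 h at room temperature. Remaining ATP was measured by Kinase-Glo Plus luminescence.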
Sfp qHTS opt – inhibits purified B. subtilis Sfp PPTase; 78% of 230 active; Potency, µM (top dose mostly 114 µM), for inactives: top-dose activity change, negative = inhibition, hits mostly inhibitors; shares compounds with NTMT1 inhibitor; AID 540350; purified Sfp PPTase enzyme activity, qHTS
Bsub HM489 growth – reduces growth of B. subtilis HM489 strain. 50% of 220 active. B. subtilis HM489 (acpS-) growth, BacTiter-Glo, 5 h. Potency, µM (doses to about 114 µM), for inactives: at the top dose activity change, negative = inhibition, most hits filed as inhibitors. AID 540353. shares compounds with NTMT1 inhibitor
Sfp gel opt – inhibitors of Bacillus subtilis Sfp PPTase, gel-based followup; shares compounds with NTMT1 inhibitor; purified Sfp PPTase, gel-based product detection; 54% of 220 active; Potency, µM (top dose mostly 250 µM), without a hit: at the highest dose activity change, negative = inhibition, usual class: inhibitors
Sfp gel – inhibits B. subtilis Sfp PPTase in gel-based assay. purified Sfp PPTase, gel-based product detection. AID 602362. 90% of 45 active. shares compounds with NTMT1 inhibitor. Potency, µM (top dose mostly 250 µM), for inactives: at the highest dose activity change, negative = inhibition, most hits filed as inhibitors
Sfp inh SAR2 – inhibitors of Bacillus subtilis Sfp PPTase, SAR round 2; shares compounds with NTMT1 inhibitor; purified Sfp enzyme, PPTase activity, qHTS; Potency, µM (series often up to 57.1 µM), for the others: at the highest dose activity change, negative = inhibition, actives largely listed as inhibitors; 87% of 230 active
hGST A1-1 inh – inhibits hGST A1-1 in Sfp inhibitor counter-screen. AID 602391. Potency, µM (top dose mostly 114 µM), for the others: at the highest dose activity change, negative = inhibition, actives largely listed as inhibitors. hGST A1-1 enzyme activity counter-screen, qHTS. shares compounds with NTMT1 inhibitor. 55 tested, under 10 active
HSD17B4 counter – inhibits human HSD17B4, off-target for HPGD inhibitors | 10% of 230 active | AID 743187 | Potency, µM (series often up to 57.1 µM), without a hit: top-dose activity change, negative = inhibition, hits mostly inhibitors | shares compounds with NTMT1 inhibitor | purified HSD17B4, estradiol/NAD+, NADH fluorescence
ALDH1A1 counter – ALDH1A1 (human) inhibition, HPGD counter-screen | AID 743195 | Potency, µM (series often up to 57.1 µM), for inactives: at the highest dose activity change, negative = inhibition, most hits filed as inhibitors | shares compounds with NTMT1 inhibitor | 93% of 230 active | recombinant ALDH1A1, NADH fluorescence, propionaldehyde/NAD+
Target sequence (P00352 whole entry, looked up): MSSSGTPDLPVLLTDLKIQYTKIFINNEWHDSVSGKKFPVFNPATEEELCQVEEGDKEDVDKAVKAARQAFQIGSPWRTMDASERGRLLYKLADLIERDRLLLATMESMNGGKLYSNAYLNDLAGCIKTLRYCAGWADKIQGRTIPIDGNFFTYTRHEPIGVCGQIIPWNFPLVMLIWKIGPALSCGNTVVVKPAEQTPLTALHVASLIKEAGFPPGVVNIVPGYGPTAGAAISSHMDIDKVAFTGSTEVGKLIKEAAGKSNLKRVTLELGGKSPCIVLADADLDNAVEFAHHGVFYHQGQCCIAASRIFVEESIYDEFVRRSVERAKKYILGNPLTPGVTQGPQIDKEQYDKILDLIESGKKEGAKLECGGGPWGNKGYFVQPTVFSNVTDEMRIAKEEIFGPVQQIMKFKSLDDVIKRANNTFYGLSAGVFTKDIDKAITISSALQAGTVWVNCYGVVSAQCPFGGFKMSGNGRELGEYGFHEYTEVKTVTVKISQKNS
NNMT counter – counter-screen for NTMT1 inhibitors: human NNMT inhibition | AID 1645878 | Potency, µM (series often up to 57.1 µM), without a hit: at the top dose activity, negative = inhibition, usual class: inhibitors | 10% of 120 active | NNMT MTase-Glo luminescence, SAH detection | shares compounds with NTMT1 inhibitor
* marks the source's active call; other numbers are inactive results; i = inactive; ? = inconclusive; / = no result shown; ! = not confirmed by another sample; [ ] = dose if it differs, or a comment. Rows were chosen to be rich in hits. Some 3.6% of all compounds tested hit in one or more screens of this group. Unless noted, the call rests on the fitted dose curve; in most records, active means well fitted curve in the direction sought with a large enough effect; inconclusive means small, poorly fitted or top-dose-only effect, or another doubt; inactive means no such curve, though single readings can be large; an effect the other way counts as inactive or inconclusive.

SMILES	B2AR arrestin ag	GPR32 ag	GALC G270D act	NTMT1 inhibitor	GALK inhibitor	Sfp qHTS opt	Bsub HM489 growth	Sfp gel opt	Sfp inh SAR2	HSD17B4 counter	ALDH1A1 counter	others
CN(C)C(=O)COC(=O)Cc1ccc(OC(=O)c2ccc(N=C(N)N)cc2)cc1	/	-11	i	?	/	/	/	/	/	/	/
Cc1ccnc(NC(=S)NCCNc2cccc(C(F)(F)F)c2)c1	/	/	/	?	/	?	?	-18%	6.5µM*	6.1µM*	19µM*
FC(F)(F)c1cnc(N2CCN(C(=S)Nc3cc(Cl)ccn3)CC2)c(Cl)c1	/	/	/	?	/	9.4µM*	12µM*	?	1.3µM*	-26%	3.8µM*
C/C(=C1/C(=O)Nc2ccc(NC(N)=O)cc21)c1ccc[nH]1	/	/	/	-29%	/	/	/	/	/	/	/
Cc1cc(-c2nnc3n2CCCCC3)c(C)n1-c1ccc(Cl)c(Cl)c1	/	/	/	19%	/	/	/	/	/	11%	0.61µM*
COc1cccc(NC(=S)N2CCN(c3cc(Cl)cc(Cl)c3)CC2)n1	/	/	/	?	/	?	-2%	?	?	10%	8.6µM*	Sfp gel=1%;hGST A1-1 inh=1.9µM*
O=C(c1ccc(Br)cc1)N1CCC(c2nc3ccccc3s2)CC1	i	42	i	9%	2%	/	/	/	/	/	/
Cc1ccnc(NC(=S)N2CCN(c3cccc(C(F)(F)F)c3)C[C@@H]2C)c1	/	/	/	/	/	5.9µM*	47µM*	?	11µM*	6%	24µM*
Cc1ccc2nc3sc(C(=O)NCCN4CCOCC4)cc3cc2c1	/	/	/	0%[57.5 µM]	/	/	/	/	/	/	/
Cc1cc(NS(=O)(=O)c2ccc(NC(=O)C(C)(C)c3ccc(Cl)c(Cl)c3)cc2)no1	/	/	/	5%	/	/	/	/	/	/	/
O=[N+]([O-])c1ccccc1CSc1nc2ncc(Br)cc2[nH]1	/	/	/	4%[57.5 µM]	/	/	/	/	/	/	/
CCCCCOc1ccc(-c2ccc(-c3ccc(C(=O)N[C@H]4C[C@@H](O)[C@@H](O)NC(=O)[C@@H]5[C@@H](O)[C@@H](C)CN5C(=O)[C@H]([C@@H](C)O)NC(=O)[C@H]([C@H](O)[C@@H](O)c5ccc(O)cc5)NC(=O)[C@@H]5C[C@@H](O)CN5C(=O)[C@H]([C@@H](C)O)NC4=O)cc3)cc2)cc1	/	/	/	5%[29.8 µM]	/	/	/	/	/	/	/	NNMT counter=-4%[28.6 µM]
C/C=C/C=C/C=C/C(=O)O[C@@H]1C=C2COC(=O)[C@]2(O)[C@@]2(C)CCCC(C)(C)[C@H]12	/	/	/	-15%[29.8 µM]	/	/	/	/	/	/	/	NNMT counter=-12%[28.6 µM]
COC(=O)c1ccnc(NC(=S)N2CCN(c3cccc(C(F)(F)F)c3)CC2)c1	/	/	/	/	/	26µM*	17µM*	40µM*	11µM*	17µM*	12µM*
COc1cccc(NC(=S)N2CCN(c3ccc4ccccc4n3)CC2)n1	/	/	/	-24%[57.5 µM]	/	47µM*	?	-70%	36µM*	27µM*	24µM*
COCCCNC(=O)c1ccc(Cn2c(=O)c3ccccc3n(CC(=O)Nc3ccc(C)cc3C)c2=O)cc1	i	7	i	?	7%	/	/	/	/	/	/
Cc1ccnc(NC(=S)N2CCN(c3cc(C(F)(F)F)cc(C(F)(F)F)c3)CC2)c1	/	/	/	?	/	2.4µM*	3.3µM*	0.79µM*	0.65µM*	27µM*	7.6µM*	Sfp gel=0.95µM*;hGST A1-1 inh=?
O=C(/C=C/c1ccccc1)Nc1nc(-c2cccs2)ns1	i	81*	i	16%	2%	/	/	/	/	/	/
COc1c2c(c(C)c3c1C(=O)OC3)OC1(C)CC(O)C34OC(OC)(CC(OC(C)=O)C3(C)C1C2)OC4(C)C (stereo not given)	/	/	/	-15%[29.8 µM]	/	/	/	/	/	/	/
Cc1ccnc(NC(=S)N2CCCc3ccc(C(F)(F)F)cc32)c1	/	/	/	-6%	/	3%	?	0%	?	?	27µM*	Sfp gel=-2%;hGST A1-1 inh=?
COc1cccc2c1Oc1nc(-c3ccccc3)nc(SCC(=O)Nc3ccccc3)c1C2	i	2	i	1%	6%	/	/	/	/	/	/
COc1cccc(NC(=S)N2CCN(c3cccc(Cl)c3Cl)CC2)n1	/	/	/	?	/	?	?	?	5.8µM*	-15%	1.2µM*
CN(C)c1cnc2c(O)ccc([S+](=O)([O-])Nc3ccccc3F)c2c1	/	/	/	9%	/	/	/	/	/	/	/
Cc1ccnc(NC(=S)NCCN(C)c2cccc(C(F)(F)F)c2)c1	/	/	/	-3%	/	?	3%	-11%	?	-5%	15µM*
Cc1cc(-c2nnc3n2CCCCC3)c(C)n1-c1cccc(C#N)c1	/	/	/	18%	/	/	/	/	/	0%	?
O=C(NCCN1CCCC1)c1cc(-c2ccc(CN3CCOCC3)cc2)nc2ccc(F)cc12	/	/	/	-16%[29.8 µM]	/	/	/	/	/	/	/	NNMT counter=-14%[28.6 µM]
